Bioassay records: PubChem BioAssay, National Center for Advancing Translational Sciences (NCATS)
Shiga inhibitor: A qHTS for Small Molecule Inhibitors of Shiga Toxin; Vero cells, Shiga toxin protein synthesis inhibition reporter; inhibition, % at 38.7 µM; 290,000 compounds, 9.2% hits; AID 2315, 2010; in the data active = inhibition mostly above about 28%, no sharp cut-off; inactive = mostly below about 43%; note: 0% is about no effect
Sm TGR block: qHTS Assay for the Inhibitors of Schistosoma Mansoni Peroxiredoxins; Schistosoma mansoni thioredoxin glutathione reductase (TGR), Q962Y6; purified TGR, DTNB reduction, TNB absorbance 405 nm; Potency, µM (top dose mostly 114 µM), inactives show at the top dose activity change, negative = inhibition, actives largely listed as inhibitors; 360,000 compounds, 3% hits; AID 485364, 2010; active = well fitted inhibition curve with a large enough effect; inconclusive = small, poorly fitted or top-dose-only effect; inactive = no such curve, though single readings can be large or run the other way; note: potency is the fitted concentration of half-maximal effect; % is set by controls: 0 for no effect and ±100 for the full control effect; nearly all actives have a fitted effect of over 60% in size
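Kinetic colorimetric format: TGR-catalysed, NADPH-driven DTNB reduction monitored via TNB absorbance. Enzyme dispensed at 20 nM; compound exposure 15 min at room temperature before reaction start.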
FMDV antiviral: High Throughput Screening for Foot and Mouth Disease Virus Antivirals. FMDV antiviral cell-based qHTS. Potency, µM (series often up to 57.9 µM), inactives show at the top dose activity change, negative = inhibition, most hits filed as inhibitors. 410,000 compounds, 1.2% hits. AID 1159524, 2015; calls by dose curve; tested in HEK293T cells; note: read-out not given here; potency is the fitted concentration of half-maximal effect; % is set by controls: 0 for no effect and ±100 for the full control effect; nearly all actives have a fitted effect of over 45% in size
CHX counter: Cycloheximide Counterscreen for Small Molecule Inhibitors of Shiga Toxin; 300,000 compounds, 12% hits; cell reporter, cycloheximide protein synthesis inhibition counterscreen; max response, %; in the data active = max response mostly above about 13%, no sharp cut-off; inactive = mostly below about 14%; note: read at 38.3 µM for the half of the compounds with a filed dose; 0% is about no effect
Numbers without * were called inactive; ? = inconclusive; nt = no result shown; [ ] = dose if it differs, or a comment. Shown are actives, neighbours in structure and some others; about 12% of the full set was active somewhere.

SMILES	Shiga inhibitor	Sm TGR block	FMDV antiviral	CHX counter
CC1CCN(S(=O)(=O)c2ccc3c(c2)N(CC(=O)N2CCN(c4ccc(Cl)cc4)CC2)C(=O)CO3)CC1	nt	6%	-21%	nt
CCCCCOC(=O)CSc1nc2sc3c(c2c(=O)n1Cc1ccccc1)CC(C)(CC)OC3 (stereo not given)	nt	11%	-3%	nt
O=C(O)c1ccc(/C=N/Nc2ncc(Cl)cc2Cl)cc1	65*	-2%	44%	21
CCCNC(=O)c1cccc(Br)c1	-3	7%	-20%	-4
Cc1cc(C(=O)N/N=C/c2ccc([N+](=O)[O-])s2)n[nH]1	28	0%	-12%	17*
CC(=O)Nc1ccc(/C=C(\C#N)C(=O)NC2CCCCC2)cc1	-9	-14%	-8%	3
O=C(O)c1ccccc1C(=O)c1ccc(-c2ccccc2)cc1	92*	-6%	45%	44*
O=C(CSc1nnc(-c2cccnc2)o1)Nc1nccs1	nt	2%	18%	nt
O=C(Nc1ccc2c(c1)OCO2)c1noc2c1CCCCC2	101*	-29%	-6%	38*
Cc1ccc(NC(=O)c2sc3nc(CCl)[nH]c(=O)c3c2C)c(C)c1	59*	20µM*	?	29
CCOc1ccc(CN(C(=O)c2cc(=O)c3cc(Cl)ccc3o2)C2CCS(=O)(=O)C2)cc1 (stereo not given)	nt	6%	-18%	nt
CCOc1ccc(N/C=C\C(=O)c2ccc3c(c2)OCO3)cc1	nt	nt	9%	nt
COc1ccc2c(C)nc(Nc3nc(C)cc(C)n3)nc2c1	-7	11µM*	3%	2
Nc1ccc(N)c(C(=O)O)c1	-6	18µM*	-24%	-9
COc1ccc(-c2nc(C=O)cs2)cc1	39*	7%	23%	13*
CC(=O)Nc1ccc(Nc2ncnc3ccccc23)cc1	26	9%	nt	14*
CC(C)OC(=O)Nc1ccc(-c2ccc(NC(=O)OC(C)C)cc2Cl)c(Cl)c1	-5	6%	-4%	-1
Cc1ccc(-c2nc(CS(=O)CC(=O)NCCCc3ccccc3)c(C)o2)cc1 (stereo not given)	2	35µM*	6%	22*
Cc1csc2ncnc(N3CCN(C(=O)Nc4ccc(OC(F)(F)F)cc4)CC3)c12	24	13%	18µM*	1
CCOc1ccc(CCNC(=O)CS(=O)Cc2nc(-c3ccc(C)cc3)oc2C)cc1 (stereo not given)	-2	22µM*	-11%	1
COc1cc(/C=N/NC(=O)c2ccc(O)cc2)ccc1OCC(=O)N1CC(C)OC(C)C1 (stereo not given)	37*	1%	-1%	14*
COC(=O)C(Cc1ccc(OC(=O)c2ccc(Cl)cc2)cc1)N1Cc2ccccc2C1=O (stereo not given)	126*	17%	-27%	44*
O=C(O)c1cc(-c2ccc3c(c2)OCCO3)n[nH]1	-13	11%	-10%	-2
O=C(NC12CC3CC(CC(C3)C1)C2)c1ccc(COc2ccc(Cl)cc2[N+](=O)[O-])o1	2	-15%	?	-1
CCCN1CCC(=O)N(C(CSc2ccc(Br)cc2)CC(C)C)CC1 (stereo not given)	89*	nt	nt	36*
SMILES	Shiga inhibitor	Sm TGR block	FMDV antiviral	CHX counter
COc1ccc(C)cc1NC(=O)CCS(=O)(=O)c1cc2c3c(c1)CCN3C(=O)CC2	nt	-1%	-10%	nt
CC(C)(C)C(=O)NCCc1csc2nc(-c3ccc(F)cc3)nn12	nt	1%	?	nt
C=CCn1c(NC(=O)c2ccc(C)cc2)nc2ccccc21	42	22%	28%	16*
c1cc2cc(-c3c(-c4ccc5c(c4)OCO5)noc3-c3ccsc3)ccc2[nH]1	50*	-17%	19%	39*
CN=Cc1sc2ccccc2c1O	33	10%	nt	19*
Nc1c(-c2nc(-c3ccccc3Cl)no2)nnn1-c1ccccc1C(F)(F)F	nt	25%	-5%	nt
CCn1c(=O)n(-c2ccc3c(c2)OCO3)c2nc(-c3cc(OC)ccc3OC)nc(C(N)=O)c21	nt	6%	?	nt
Cc1nn(C(=O)c2cccc([N+](=O)[O-])c2C)c(C)c1S(=O)(=O)N1CCCCCC1	-11	3%	-21%	-8
Cc1c(C(=O)NCc2ccc(OC(C)C)cc2)sc2ncnc(N(C)C3CCCCC3)c12	nt	12%	-25%	nt
CC[C@H](C)[C@H](NC(=O)[C@H](CC(C)C)NC(=O)[C@H](CO)NC(=O)[C@H](CCC(=O)O)NC(=O)[C@H](CC(C)C)NC(=O)[C@H](Cc1ccc(O)cc1)NC(=O)[C@H](CCCCN)NC(=O)[C@H](CCCCN)NC(=O)[C@H](C)NC(=O)[C@H](CO)NC(=O)[C@H](CC(C)C)NC(=O)[C@H](CCC(N)=O)NC(=O)CNC(=O)[C@H](CC(C)C)NC(=O)[C@H](CC(C)C)NC(=O)[C@H](CCCNC(=N)N)NC(=O)[C@H](CO)NC(=O)[C@H](Cc1ccccc1)NC(=O)[C@H](CC(=O)O)NC(=O)[C@H](CO)NC(=O)[C@@H](NC(=O)[C@H](Cc1ccccc1)NC(=O)[C@@H](NC(=O)CNC(=O)[C@H](CC(=O)O)NC(=O)[C@H](C)NC(=O)[C@@H](N)Cc1cnc[nH]1)C(C)C)[C@@H](C)O)C(N)=O	-7	nt	nt	-9
CC(C)CC(NC(N)=O)C(=O)Nc1ccc2c(c1)OCO2 (stereo not given)	49	3%	28%	30*
Nc1nc(SCc2ccc(F)cc2)n[nH]1	nt	-19%	-6%	9
c1cc(CNc2ccc(N3CCOCC3)cc2)ccn1	49*	-4%	?	33*
COc1ccc(Nc2nc(N)nc(SCc3nnc(C)s3)n2)cc1	40	-6%	54%	25*
CC(=O)c1cccc(NC(=O)c2c(N3CCCC3=O)c3cc(F)ccc3n2C)c1	nt	1%	-2%	nt
COc1ccc(CCNC(=O)c2ccc(-n3c(C)cc4c3CCC(C)C4)cc2)cc1OC (stereo not given)	nt	-33%	0%	nt
Cc1cc(C(=O)Cn2nnc3ccccc3c2=O)c(C)n1Cc1cccs1	52	?	-13%	37*
Cc1c2cnn(CC(=O)N3CCN(c4ccc(F)cc4)CC3)c(=O)c2c(C)n1Cc1ccccc1F	nt	3%	?	nt
O=C(Nc1ccc(C(=O)NCc2ccc(F)cc2)cc1)C1=CSCCO1	102*	-12%	29%	38*
Cc1cc(NC(=O)c2ccc(Br)o2)cc(-c2nc3ccccc3o2)c1O	nt	-1%	-23%	nt
CC(C)CCNC(=O)C(=O)Nc1ccccc1	162*	2%	28%	45*
O=C(NC(=S)Nc1cccc2ncccc12)c1cccs1	-6	4µM*	?	6
O=C(CSc1nc2ccccc2s1)Nc1ncccn1	13	6%	39%	40*
CCC1CN(C(=O)Nc2ccc(C)cc2)c2cc(C)ccc2O1 (stereo not given)	21	2%[57.1 µM]	9%	12*
CCOc1ccc(NC(=O)Cn2nc(Cc3cccnc3)c3ccccc3c2=O)cc1	nt	9%	-19%	nt
SMILES	Shiga inhibitor	Sm TGR block	FMDV antiviral	CHX counter
O=C(NCC1CCCO1)c1ccc2nc(N3CCCCC3)sc2c1 (stereo not given)	88*	-2%	26%	51*
CCCCNC(=O)CN1C(=O)c2cccc(N)c2C1=O	12	1%	13%	6
Cc1ccc(NC(=O)Nc2cccs2)nc1	94*	-10%	50%	38*
Cc1cc2sc3ccc(C#CC4(O)CCCCC4)cc3c(=O)c2cc1C	nt	nt	0.089µM*	nt
COc1ccc(-c2nnc(Nc3nc4c(OC)cccc4s3)o2)c(OC)c1	43*	-3%	nt	18*
O=C(Nc1cccc([N+](=O)[O-])c1)C(=O)N1CCCCC1	69*	-5%	46%	43*
O=[N+]([O-])c1cccc(/C=C/c2ccccn2)c1	54*	4%	32%	29*
CCCCn1c(SCC(=O)c2ccc3c(c2)OCCO3)nnc1-c1ccoc1C	-14	?	-18%	-2
